Measurements: ChEMBL document CHEMBL4513216, “Probing the Open Global Health Chemical Diversity Library for Multistage-Active Starting Points for Next-Generation Antimalarials” (ACS Infect Dis, 2020)
Hit rate of the full screen: of about 69,000 compounds, about 8,600 (12%) showed an effect of 50% or more. The sample holds strong results, similar compounds and a random draw of the others, so the mix is not that of the screen.

tested on: Plasmodium berghei; experiment: Screen against P. berghei liver stage (PbLuc), transformed with Luciferase, at 10uM; type: functional, HepG2; conditions: tested at 10 uM

Row | SMILES | INHIBITION
1 | Cc1nc(C2CCCNC2)cc(N2CCc3nc(N)sc3C2)n1 (centres undefined) | 53.6%
2 | COCCc1ncc(CN2CCCC(C(=O)c3ccccc3)C2)cn1 (centres undefined) | 36.8%
3 | O=C1NCCO[C@H]2CN(C(=O)Cc3ccco3)CC[C@@H]12 | -2.26%
4 | CCOc1nnc(CN(C)C2CCCN(c3ccc(C)nn3)C2)s1 (centres undefined) | 46.7%
5 | O=C(CCc1nc2ccccc2[nH]1)NC1CCOC2(CCOCC2)C1 (centres undefined) | 47.6%
6 | Cc1ccccc1CNC(=O)Cn1nc(-c2ccc(F)cc2)oc1=O | 50.15%
7 | Cc1cccc(N2CCC(N3CCCC4(CN(C)C(=O)O4)C3)CC2)c1C (centres undefined) | 36.7%
8 | CCOC(=O)C1CCN(Cc2csc(C(C)(C)C)n2)CC1 | -13.3%
9 | COc1c(NS(=O)(=O)c2ccc(C)c(C)c2)c(C)nn1C | 51.1%
10 | Cc1nn(CC(=O)N2CCC3(CN(C)C(=O)O3)C2)c(=O)c2ccccc12 (centres undefined) | 15.4%
11 | Cc1cnn(CC2CCCN2Cc2ncc(-c3ccc(F)cc3)o2)c1 (centres undefined) | 2.3%
12 | COCCOc1ccc(NC(=O)C2CC(=O)N(CC3CC3)C2)cn1 (centres undefined) | 4.71%
13 | CCNc1cc2c(nn1)CCN(C(=O)c1cc3nc(C)ccc3o1)C2 | 35.3%
14 | CCc1cc(NC2CCC(N)CC2)n2nc(C)c(C)c2n1 (centres undefined) | 14.1%
15 | Cc1cc(O)nc(C2CN(CC3(O)CCOCC3)CCO2)n1 (centres undefined) | -34.6%
16 | CCN(CC)Cc1nc(Cc2cccc(C(F)(F)F)c2)no1 | 26.7%
17 | c1ccc(OCc2nc(CNCCn3cccn3)cs2)cc1 | 1.95%
18 | O=C(NCc1ccco1)N1CCOC(c2ccccc2Cl)C1 (centres undefined) | 8.12%
19 | Cc1cnn(CCNCc2nc(COc3ccc(F)cc3)no2)c1 | 19.3%
20 | OCCN1CCC(c2cncc(-c3cccc(Cl)c3)n2)CC1 | 23.2%
21 | Cc1cc(NC(=O)C2CCCN(C(=O)NCC(C)C)C2)ccn1 (centres undefined) | -15.8%
22 | CC(Oc1ccc2c(c1)OCO2)C(=O)N1CCC(N2CCOCC2)CC1 (centres undefined) | 63%
23 | Cc1ncccc1NC(=O)c1nc2c(n1C)CCN(C(=O)C1CC1)C2 | 66.6%

Row | SMILES | INHIBITION
24 | CCNC(=O)NC(C)c1nc(-c2ccc(Br)cc2)no1 (centres undefined) | 33.5%
25 | N#Cc1c(N2CCOCC2)nsc1-c1cccnc1 | -31.3%
26 | O=C(NCc1nnc2n1CCC2)NCC1(c2cccc(F)c2)CC1 | -14.6%
27 | Cc1ccccc1S(=O)(=O)N1CCc2c(ncnc2N(C)C)C1 | 66.1%
28 | Cc1ccc(S(=O)(=O)N2CCN(C)c3ccncc32)cc1F | 41%
29 | O=C(c1cnc2ccc(F)cc2c1NCc1ccco1)N1CCCCC1 | -6.73%
30 | Cc1noc(C2CCN(Cn3cc(Cl)cn3)CC2)n1 | 37.9%
31 | CCCN(CCO)C(=O)c1cc(COc2ccc3c(c2)CCCC3)on1 | 33%
32 | O=C(CN1CCOCC1)N1CCC(c2cc(N3CCCC3)ncn2)CC1 | -85.6%
33 | CC(C)COCc1cncc2c1CCN(C(=O)c1cscn1)C2 | 18.6%
34 | c1cnnc(N2CCCC(NCc3cccc4c3OCCO4)C2)c1 (centres undefined) | -12.2%
35 | CCC(C)n1c(SCC(=O)N2CCOCC2)nc2cc(C)[nH]c2c1=O (centres undefined) | 57.3%
36 | O=C(N[C@@H]1CN(c2ncccn2)C[C@@H]2CCCO[C@@H]21)c1ccnnc1 | -3.52%
37 | COCC(=O)N(Cc1ccc2cc[nH]c2c1)C1CC1 | 10.9%
38 | c1ccc(-c2nnc(CNC3CCCN(c4cccnn4)C3)o2)cc1 (centres undefined) | -43.25%
39 | CC(=O)N[C@@H]1CN(C(=O)c2cccc(C)c2)C[C@H]1O | 0.19%
40 | CCCc1nnc(NC(=O)N2CCCC2c2ccncc2)s1 (centres undefined) | 59.2%
41 | Cn1cc(C(=O)N[C@H]2CN(Cc3nccs3)[C@@H]3CCCO[C@H]23)cn1 | -8.94%
42 | CC1CCN(C(=O)C(C)Oc2ccc3c(c2)OCO3)CC1 (centres undefined) | -20.5%
43 | Cc1cc(C(=O)NCC(F)(F)F)c2c(C3CCCN3)noc2n1 (centres undefined) | 30.8%
44 | O=C(NCC(F)F)c1ccc(S(=O)(=O)NCCc2c[nH]cn2)cc1 | 10.4%
45 | O=C(CN1CCOCC1)N1CCN(C2CCc3ccc(F)cc32)CC1 (centres undefined) | 54.4%
46 | CC1CCCCN1S(=O)(=O)NCCNC(=O)c1ncccc1O (centres undefined) | -27.3%

Row | SMILES | INHIBITION
47 | c1coc(CN2CCC3(CCOCC3COCC3CC3)CC2)c1 (centres undefined) | 18.6%
48 | COCC(=O)NCc1ccc(-c2ncncc2C(=O)N(C)C)cc1 | 26.15%
49 | Cc1ccc(N2CCC3(CN(Cc4ccncc4)CCC3(F)F)C2)nn1 (centres undefined) | 89.1%
50 | CC(NC(=O)NCc1ccoc1)c1ccc2c(c1)CC(=O)N2 (centres undefined) | -55.4%
51 | CCCOc1ccc2c(c1)OCC(C(=O)NC(C)Cn1cccn1)=C2 (centres undefined) | 30.9%
52 | Cc1cnc(CN(C)C2CCCN(c3cccnn3)C2)cn1 (centres undefined) | 3.19%
53 | Cc1nnc2n1CCN(Cc1ccc3c(c1)OCCO3)C2 | 33.8%
54 | CN(C)C(=O)CN1CCC(c2nnc(Cn3cccn3)n2C2CC2)CC1 | 16.3%
55 | CCC(C(=O)Nc1ccc2cn(CC)nc2c1)N1CCCC1=O (centres undefined) | 54.5%
56 | COc1ccc(C)cc1-n1c(COC(C)C)n[nH]c1=O | 72.3%
57 | CCc1[nH]c2c(CNC(=O)C3CCS(=O)(=O)CC3)cc(C)cc2c1C | 48.5%
58 | CCN(Cc1ccc(F)c(F)c1)Cc1nc2c(cnn2C)c(=O)[nH]1 | -57.4%
59 | c1ccc(-c2noc(CNC3CCCN(c4cccnn4)C3)n2)nc1 (centres undefined) | 45.4%
60 | CCN(CCNC(=O)c1ccccc1OCCOC)C1CC1 | 58.8%
61 | COCCc1noc(CN(C)C2CCCN(c3cccnn3)C2)n1 (centres undefined) | 9.54%
62 | Cc1cccc(N2CCN(C(=O)CC3(O)CCCC3)C(C)C2)n1 (centres undefined) | -24.2%
63 | CC[C@H](C)[C@@H](CO)NC(C)Cc1ccc(Cl)cc1 (some centres undefined) | 71.2%
64 | CCN1CCN(S(=O)(=O)c2ccc(Cc3cc(C)n[nH]c3=O)cc2)CC1 | 9.96%
65 | CNc1nc(C(=O)N2C[C@@H]3CCN(C)[C@@H]3C2)cs1 | 55%
66 | O=C(NC1CCCCC1)N1CCC(n2cc3[nH]cccc-3c2=O)CC1 | 36.5%
67 | COc1ccc(C(=O)C2CCCN(Cc3ccon3)C2)c(OC)c1 (centres undefined) | 47.7%
68 | CC(C)(O)CCc1ccc(C(=O)N2CCN(CC3CCCC3)CC2)cc1 | 26.6%
69 | CCOc1ncccc1NC(=O)c1ccc(C(C)=O)s1 | 7.24%
